Experimental findings from the supplement of paper PMC8728848 are described below.

Common to all, as to assay: glycan array binding signal (z-score within array); higher = stronger binding
What all share (settings): glycan notation: IUPAC condensed, linker removed

Experiment [1] has as its target Fuc(a1-2)Gal(b1-4)GlcNAc(b1-3)Gal(b1-4)GlcNAc. The procedure, abridged:
(§1)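 Columns mapping to the same glycan were averaged after glycan names were converted to IUPAC-condensed notation. The data come from 3228 arrays in the Consortium for Functional Glycomics database, limited to those with an available protein sequence. Binding is reported as a within-array Z-score averaged across arrays of one protein sequence and across linkers.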

For experiment [2], the target named is Fuc(a1-3)[Gal3S(b1-4)]GlcNAc6S. The procedure, abridged: as §1
The target in experiment [3] is Fuc(a1-3)[Neu5Ac(a2-3)]Gal(b1-4)GlcNAc(b1-3)GalNAc. The procedure, abridged:
as §1

The target in experiment [4] is Gal(b1-3)GalNAc(b1-4)[Neu5Ac(a2-3)]Gal(b1-4)Glc. An outline of the steps:
as §1

Experiment [5] concerns the target Gal(b1-3)[Fuc(a1-4)]GlcNAc(b1-3)Gal(b1-4)[Fuc(a1-3)]GlcNAc. An outline of the steps: as §1
The target of the next experiment is Gal(b1-4)Glc6S. The procedure, abridged:
as §1

Experiment [6] has as its target Gal(b1-4)GlcNAc(b1-2)Man(a1-6)Man(b1-4)GlcNAc(b1-4)GlcNAc. The procedure, abridged:
as §1

Experiment [7] has as its target Gal(b1-4)GlcNAc(b1-2)Man(a1-6)[Man(a1-3)]Man(b1-4)GlcNAc(b1-4)GlcNAc. The procedure, abridged: as §1
Experiment [8] concerns the target Gal(b1-4)GlcNAc(b1-6)[Gal(b1-3)]GalNAc. An outline of the steps: as §1
Experiment [9] has as its target Gal3S(b1-3)[Fuc(a1-4)]GlcNAc. The procedure, abridged:
as §1

Another experiment addresses GalNAc(b1-3)Gal. The procedure, abridged: as §1
Experiment [10] has as its target GalNAc(b1-3)Gal(a1-4)Gal(b1-4)GlcNAc. The procedure, abridged: as §1
For experiment [11], the target named is GlcNAc(a1-4)Gal(b1-4)GlcNAc(b1-3)Gal(b1-4)[Fuc(a1-3)]GlcNAc(b1-3)Gal(b1-4)[Fuc(a1-3)]GlcNAc. The procedure, abridged: as §1
Experiment [12] has as its target GlcNAc(b1-2)Man(a1-3)[GlcNAc(b1-2)Man(a1-6)]Man(b1-4)GlcNAc(b1-4)GlcNAc. An outline of the steps:
as §1

The target in another experiment is GlcNAc(b1-3)Gal(b1-4)Glc. The procedure, abridged:
as §1

The target in a further experiment is Kdn(a2-3)Gal(b1-4)GlcNAc. The procedure, abridged: as §1
Experiment [13] deals with Man(a1-2)Man(a1-2)Man(a1-3)Man. The procedure, abridged: as §1
The target of another experiment is Man(a1-3)[Man(a1-6)]Man. The procedure, abridged:
as §1

Experiment [14] has as its target Neu5Ac(a2-3)Gal(b1-3)GalNAc(b1-3)Gal(a1-4)Gal(b1-4)Glc. An outline of the steps:
as §1

Experiment [15] has as its target Neu5Ac(a2-3)Gal(b1-3)[Neu5Ac(a2-3)Gal(b1-4)]GlcNAc. An outline of the steps:
as §1

For another experiment, the target named is Neu5Ac(a2-6)Gal(b1-4)Glc. An outline of the steps:
as §1

Experiment [16] deals with Neu5Ac(a2-8)Neu5Ac(a2-3)[GalNAc(b1-4)]Gal(b1-4)Glc. The procedure, abridged:
as §1

Experiment [17] concerns the target Neu5Ac9Ac(a2-3)Gal(b1-3)GlcNAc. An outline of the steps:
as §1

For experiment [18], the target named is Neu5Ac9Ac(a2-6)Gal(b1-4)GlcNAc. The procedure, abridged: as §1
Experiment [19] concerns the target Neu5Gc(a2-3)Gal(b1-4)[Fuc(a1-3)]GlcNAc. An outline of the steps:
as §1

Experiment [20] concerns the target Fuc(a1-3)[Gal(b1-4)]GlcNAc6S. An outline of the steps:
as §1

A further experiment addresses Gal(a1-4)Gal(b1-4)Glc. The procedure, abridged:
as §1

A further experiment has as its target Gal(a1-4)GlcNAc. The procedure, abridged:
as §1

In experiment [21] the target is Gal(b1-3)GlcNAc(b1-3)Gal(b1-4)Glc. The procedure, abridged: as §1
Experiment [22] addresses Gal(b1-4)GalNAc(b1-3)[Fuc(a1-2)]Gal(b1-4)GlcNAc. The procedure, abridged:
as §1

The target in experiment [23] is GlcNAc(b1-4)GlcNAc(b1-4)GlcNAc(b1-4)GlcNAc(b1-4)GlcNAc(b1-4)GlcNAc. An outline of the steps: as §1
For experiment [24], the target named is Man(a1-2)Man(a1-2)Man(a1-6)[Man(a1-3)]Man. The procedure, abridged: as §1
The target of experiment [25] is Man(a1-2)Man(a1-3)[Man(a1-2)Man(a1-6)]Man. The procedure, abridged: as §1
The target of experiment [26] is Man(a1-2)Man(a1-3)[Man(a1-2)Man(a1-6)]Man(a1-6)[Man(a1-2)Man(a1-2)Man(a1-3)]Man. The procedure, abridged:
as §1

The target in experiment [27] is Man(a1-2)Man(a1-6)[Man(a1-3)]Man(a1-6)[Man(a1-2)Man(a1-2)Man(a1-3)]Man. An outline of the steps:
as §1

In experiment [28] the target is Man(a1-2)Man(a1-6)[Man(a1-3)]Man(a1-6)[Man(a1-2)Man(a1-2)Man(a1-3)]Man(b1-4)GlcNAc(b1-4)GlcNAc. An outline of the steps:
as §1

Another experiment concerns the target Man(a1-6)Man. An outline of the steps: as §1
Experiment [29] concerns the target Neu5Ac(a2-3)Gal(b1-3)GalNAc(b1-3)Gal(b1-4)GlcNAc. The procedure, abridged:
as §1

Experiment [30] deals with Neu5Ac(a2-3)Gal(b1-4)GlcNAc(b1-2)Man(a1-3)[Neu5Ac(a2-6)Gal(b1-4)GlcNAc(b1-2)Man(a1-6)]Man(b1-4)GlcNAc(b1-4)GlcNAc. An outline of the steps:
as §1

For experiment [31], the target named is Neu5Ac(a2-3)Gal(b1-4)[Fuc(a1-3)]GlcNAc. The procedure, abridged: as §1
Experiment [32] has as its target Neu5Ac(a2-6)Gal(b1-4)GlcNAc(b1-2)Man(a1-3)[Neu5Ac(a2-6)Gal(b1-4)GlcNAc(b1-2)Man(a1-6)]Man(b1-4)GlcNAc(b1-4)GlcNAc. The procedure, abridged:
as §1

Experiment [33] concerns the target Neu5Ac(a2-6)Gal(b1-4)GlcNAc(b1-3)Gal(b1-4)GlcNAc. An outline of the steps: as §1
In experiment [34] the target is Neu5Ac(a2-8)Neu5Ac(a2-8)Neu5Ac(a2-3)Gal(b1-4)Glc. An outline of the steps: as §1

About 410 targets per protein were measured; listed, in parts, are those with the strongest signals and a random draw of the rest.

B1: Flo11 (Saccharomyces cerevisiae), Q1H8S8 (protein)
chain: MGSSHHHHHHSSGLVPRGSHMFPTALVPRGSSEGTSCNSIVNGCPNLDFNWHMDQQNIMQYTLDVTSVSWVQDNTYQITIHVKGKENIDLKYLWSLKIIGVTGPKGTVQLYGYNENTYLIDNPTDFTATFEVYATQDVNSCQVWMPNFQIQFEYLQGSAAQYASSWQWGTTSFDLSTGCNNYDNQGHSQTDFPGFYWNIDCDNNCGGTKSS
B1: the “glycan array binding signal (z-score)” value in [1] was -0.01; in [2] it was 1.26; in experiment [3] it was 3.1; in experiment [4] it was 2.88; in experiment [5], -0.502; in the experiment with Gal(b1-4)Glc6S, -0.505. Moreover, the “glycan array binding signal (z-score)” value in experiment [6] is -0.507; in experiment [7], -0.506; in experiment [8], -0.482; in experiment [9], -0.502; in the experiment with GalNAc(b1-3)Gal, 3.63; in experiment [10], 4.27. Also, the “glycan array binding signal (z-score)” value was 0.071 in experiment [11]; -0.505 in experiment [12]; 1.26 in the experiment with GlcNAc(b1-3)Gal(b1-4)Glc; -0.496 with Kdn(a2-3)Gal(b1-4)GlcNAc; -0.505 in experiment [13]; -0.502 with Man(a1-3)[Man(a1-6)]Man. Also, the “glycan array binding signal (z-score)” value in [14] is 3.08; in [15] it was -0.511; with Neu5Ac(a2-6)Gal(b1-4)Glc, -0.507; in experiment [16], 3.67; in experiment [17], -0.505; in experiment [18] it was -0.494. For the same molecule, the “glycan array binding signal (z-score)” value in [19] is 3.45.

B2: Surfactant Protein D (rat); Neck + Carbohydrate Recognition Domain (NCRD) (Rattus norvegicus) (protein)
chain: MLLFLLSALVLLTQPLGYLEAEMKTYSHRTMPSACTLVMCSSVESGLPGRDGRDGREGPRGEKGDPGLPGAAGQAGMPGQAGPVGPKGDNGSVGEPGPKGDTGPSGPPGPPGVPGPAGREGALGKQGNIGPQGKPGPKGEAGPKGEVGAPGMQGSAGARGAGPKGERGVPGERGVPGNTGAAGSAGAMGPQGSPGARGPPGLKGDKGIPGDKGAKGESGLPDVASLRQQVEALQGQVQHLQAAFSQYKKVELFPNGQSVGEKIFKTAGFVKPFTEAQLLCTQAGGQLASPRSAAENAALQQLVVAKNEAAFLSMTDSKTEGKFTYPTGESLVYSNWAPGEPNDDGGSEDCVEIFTNGKWNDRACGEKRLVVCEF
With B2, the “glycan array binding signal (z-score)” value is -0.183 in experiment [1]; 0.145 in experiment [20]; -0.276 with Gal(a1-4)Gal(b1-4)Glc; -0.242 in the experiment with Gal(a1-4)GlcNAc; -0.194 in [21]; -0.02 in [22]. The “glycan array binding signal (z-score)” value in [23] was -0.108; in experiment [24], 4.11; in experiment [25], 3; in experiment [26], 13.2; in [27], 4.18; in [28], 8.4. In addition, the “glycan array binding signal (z-score)” value with Man(a1-6)Man was -0.223; in experiment [14], -0.176; in experiment [29] it was -0.198; in experiment [30], -0.117; in [31] it was 0.004; in [32], 0.111. For the same molecule, the “glycan array binding signal (z-score)” value in [33] was -0.105; in experiment [34], -0.048.
